Source: PubChem BioAssay (NCI)
Compounds without any hit were thinned out: in the full panel of roughly 83,000, 20% have a hit.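 Compound tested at a single concentration for 48 hours in 96-well plates; a percent growth value below 10 was scored as active.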 Values without a mark were called inactive. Calls of active or inactive are those of the source.

Tests used:
Experiment in all cases: NCI-60 one-dose screen, 48 h (100 = growth as untreated, 0 = no growth, -100 = all killed)
[1] = test system: HT29 colon; settings: 10 µM unless noted
[2] = test system: SNB-75 CNS; settings: 10 µM unless noted
[3] = test system: SNB-19 CNS; settings: 10 µM unless noted
[4] = test system: U251 CNS; settings: 10 µM unless noted
[5] = test system: PC-3 prostate; settings: 10 µM unless noted
[6] = test system: SK-MEL-5 melanoma; settings: 10 µM unless noted
[7] = test system: UACC-62 melanoma; settings: 10 µM unless noted
[8] = test system: LOX IMVI melanoma; settings: 10 µM unless noted
[9] = test system: SK-MEL-28 melanoma; settings: 10 µM
[10] = test system: SK-MEL-2 melanoma; settings: 10 µM unless noted
[11] = test system: SN12C renal; settings: 10 µM unless noted
[12] = test system: UO-31 renal; settings: 10 µM unless noted
[13] = test system: TK-10 renal; settings: 10 µM unless noted
[14] = test system: ACHN renal; settings: 10 µM unless noted
[15] = test system: CAKI-1 renal; settings: 10 µM unless noted
[16] = test system: A498 renal; settings: 10 µM unless noted
[17] = test system: CCRF-CEM leukemia; settings: 10 µM unless noted
[18] = test system: MOLT-4 leukemia; settings: 10 µM unless noted
[19] = test system: EKVX NSCLC; settings: 10 µM unless noted
[20] = test system: SR leukemia; settings: 10 µM unless noted

## COc1cc(CNC(=O)c2ccsc2Nc2ccnc(C(F)(F)F)c2)ccc1O
[1]
  growth: 97.8%
[2]
  growth: 101%
[3]
  growth: 96%
[4]
  growth: 95.4%
[5]
  growth: 88.1%
[6]
  growth: 98.2%
[7]
  growth: 102%
[8]
  growth: 91.7%
[9]
  growth: 118%
[10]
  growth: 103%
[11]
  growth: 94.6%
[12]
  growth: 82.7%
[13]
  growth: 99.8%
[14]
  growth: 98.2%
[15]
  growth: 95.7%
[16]
  growth: 93%
[17]
  growth: 83.7%
[18]
  growth: 85.4%

## Cc1cc(Br)c(N)c(Br)c1
[1]
  growth: 106%
[2]
  growth: 84.3%
[3]
  growth: 103%
[4]
  growth: 96.4%
[5]
  growth: 93%
[6]
  growth: 102%
[7]
  growth: 98.6%
[8]
  growth: 93.6%
[9]
  growth: 101%
[10]
  growth: 110%
[19]
  growth: 95.6%
[11]
  growth: 109%
[12]
  growth: 102%
[14]
  growth: 99.1%
[15]
  growth: 98%
[16]
  growth: 84.1%
[17]
  growth: 103%
[18]
  growth: 96.4%
[20]
  growth: 100%

## C1=CC2(C=C1)OC21CCC2(C=CC3(C2)OC3C2CCCCC2)CC1 (stereo unspecified)
[1]
  growth: 110%
[2]
  growth: 94.2%
[3]
  growth: 104%
[4]
  growth: 99.5%
[5]
  growth: 101%
[6]
  growth: 106%
[7]
  growth: 99.7%
[8]
  growth: 92.5%
[9]
  growth: 105%
[10]
  growth: 104%
[11]
  growth: 105%
[12]
  growth: 96.8%
[13]
  growth: 113%
[14]
  growth: 104%
[15]
  growth: 93.6%
[16]
  growth: 97.2%
[17]
  growth: 97.1%
[18]
  growth: 95.6%
[20]
  growth: 90.7%

## CCOC(=O)c1cc2c(n1Cc1ccccc1)-c1oncc1CCC2
[1]
  growth: 37.7%
[2]
  growth: 75.6%
[3]
  growth: 88.1%
[4]
  growth: 85.8%
[5]
  growth: 80.6%
[6]
  growth: 66.6%
[7]
  growth: 51.8%
[8]
  growth: 79.4%
[9]
  growth: 67%
[10]
  growth: 83.5%
[11]
  growth: 82.2%
[12]
  growth: 62.5%
[13]
  growth: 114%
[14]
  growth: 83.8%
[15]
  growth: 74%
[16]
  growth: 74.7%
[17]
  growth: 66.4%
[18]
  growth: 72%
[20]
  growth: 14.1%

## COc1ccc(-c2nc(-c3ccccc3)c(-c3ccccc3)[nH]2)cc1OC1CCCCC1
[1]
  growth: 99.1%
[2]
  growth: 78.7%
[3]
  growth: 85.8%
[4]
  growth: 90.3%
[5]
  growth: 64.8%
[6]
  growth: 93.6%
[7]
  growth: 76.7%
[8]
  growth: 83.4%
[9]
  growth: 96.4%
[10]
  growth: 95.1%
[11]
  growth: 81.6%
[12]
  growth: 59.3%
[13]
  growth: 115%
[14]
  growth: 68.9%
[15]
  growth: 71.7%
[16]
  growth: 68.2%
[17]
  growth: 91.6%
[18]
  growth: 79.4%

## O=C1c2cc(Cl)ccc2Oc2cc([N+](=O)[O-])ccc2N1c1ccc(F)cc1F
[1]
  growth: 79%
[2]
  growth: 69.8%
[3]
  growth: 91.9%
[4]
  growth: 86.6%
[5]
  growth: 89.4%
[6]
  growth: 68.7%
[7]
  growth: 81.2%
[8]
  growth: 95.4%
[9]
  growth: 114%
[10]
  growth: 80.3%
[19]
  growth: 108%
[12]
  growth: 71.2%
[13]
  growth: 112%
[14]
  growth: 90.6%
[15]
  growth: 59%
[16]
  growth: 91.3%
[17]
  growth: 85.3%
[18]
  growth: 57.4%

## CN(CCc1ccccc1)C(=S)N(C(=O)c1ccc([N+](=O)[O-])cc1)c1ccc(Cl)cc1
[1]
  growth: 92.7%
[2]
  growth: 97.2%
[3]
  growth: 101%
[4]
  growth: 90.4%
[5]
  growth: 77.5%
[6]
  growth: 98.3%
[7]
  growth: 92%
[8]
  growth: 61.3%
[9]
  growth: 95.2%
[10]
  growth: 87.9%
[19]
  growth: 95.1%
[12]
  growth: 76.8%
[13]
  growth: 76%
[14]
  growth: 106%
[15]
  growth: 85.5%
[16]
  growth: 93.4%
[17]
  growth: 39.6%
[18]
  growth: 43.1%
[20]
  growth: 25%

## O=C(Nc1ccsc1C(=O)NC1CCCCC1)c1ccc(F)cc1
[1]
  growth: 92.9%
[2]
  growth: 85.2%
[3]
  growth: 98.8%
[4]
  growth: 101%
[5]
  growth: 67.9%
[6]
  growth: 105%
[7]
  growth: 103%
[8]
  growth: 97.7%
[9]
  growth: 96.4%
[10]
  growth: 121%
[11]
  growth: 98.3%
[12]
  growth: 94.4%
[13]
  growth: 114%
[14]
  growth: 101%
[15]
  growth: 95.6%
[16]
  growth: 95.5%
[17]
  growth: 66.6%
[18]
  growth: 95.6%
[20]
  growth: 79.4%

## COc1ccc(C)c2sc(N(Cc3cccnc3)C(=O)c3ccc(C#N)cc3)nc12
[1]
  growth: 16%
[2]
  growth: 15.4%
[3]
  growth: 12.4%
[4]
  growth: 1.87% (active)
[5]
  growth: 16%
[6]
  growth: -62.2% (active)
[7]
  growth: -33.3% (active)
[8]
  growth: -7.23% (active)
[9]
  growth: 15.9%
[10]
  growth: 13.1%
[11]
  growth: 7.62% (active)
[12]
  growth: -50.8% (active)
[13]
  growth: 18%
[14]
  growth: 5.85% (active)
[15]
  growth: -33.1% (active)
[16]
  growth: 2.59% (active)
[17]
  growth: 8.67% (active)
[18]
  growth: 3.94% (active)
[20]
  growth: 8.52% (active)

## CCCCCCCCCCCCCCn1cc(C2=C(c3coc4ccc(OC)cc34)C(=O)NC2=O)c2ccccc21
[1]
  growth: 77.1%
[2]
  growth: 80.6%
[3]
  growth: 101%
[4]
  growth: 97.9%
[5]
  growth: 109%
[6]
  growth: 107%
[7]
  growth: 95.9%
[8]
  growth: 101%
[9]
  growth: 101%
[10]
  growth: 104%
[19]
  growth: 90.9%
[11]
  growth: 100%
[12]
  growth: 83.5%
[13]
  growth: 102%
[14]
  growth: 102%
[15]
  growth: 88.8%
[17]
  growth: 101%
[18]
  growth: 118%
[20]
  growth: 111%

## CCCCN1CCN(c2ccc3nc(-c4ccc5nc(-c6ccc(OCC)cc6)[nH]c5c4)[nH]c3c2)CC1
[1]
  growth: 21.4%
[2]
  growth: 60%
[3]
  growth: 85.3%
[4]
  growth: 60.5%
[5]
  growth: 56.7%
[6]
  growth: 49.3%
[7]
  growth: 59.9%
[8]
  growth: -81% (active)
[9]
  growth: 61.6%
[10]
  growth: 86.6%
[19]
  growth: 92.9%
[11]
  growth: 76.9%
[12]
  growth: 100%
[13]
  growth: 86.8%
[14]
  growth: 63.9%
[15]
  growth: 51.2%
[17]
  growth: 20.5%
[18]
  growth: 56.9%
[20]
  growth: -1.98% (active)

## COc1ccc(OC)c(/C=C/C(=O)c2c(C)nc3ccccc3c2/C=C/c2ccccc2)c1
[1]
  growth: 37.2%
[2]
  growth: 59.2%
[3]
  growth: 80.9%
[4]
  growth: 54.1%
[5]
  growth: 59.4%
[6]
  growth: 82.9%
[7]
  growth: 50.1%
[8]
  growth: 42.8%
[9]
  growth: 95.1%
[10]
  growth: 72.2%
[19]
  growth: 79.4%
[12]
  growth: 60.3%
[13]
  growth: 112%
[14]
  growth: 74.6%
[15]
  growth: 54.4%
[16]
  growth: 83.2%
[17]
  growth: 9.58% (active)
[18]
  growth: 10.2%

## COc1cc(C#N)cc2[nH]c(=O)oc12
[1]
  growth: 106%
[2]
  growth: 71.9%
[3]
  growth: 106%
[4]
  growth: 92.4%
[5]
  growth: 102%
[6]
  growth: 96.7%
[7]
  growth: 113%
[8]
  growth: 111%
[9]
  growth: 107%
[10]
  growth: 106%
[11]
  growth: 115%
[12]
  growth: 85.6%
[13]
  growth: 103%
[14]
  growth: 99.7%
[15]
  growth: 91.8%
[16]
  growth: 82.5%
[17]
  growth: 109%
[18]
  growth: 123%
[20]
  growth: 120%

## COC(=O)c1cc2c(n1Cc1ccccc1)-c1oncc1CCC2
[1]
  growth: 30.9%
[2]
  growth: 67.2%
[3]
  growth: 81.8%
[4]
  growth: 68.6%
[5]
  growth: 77.4%
[6]
  growth: 58.6%
[7]
  growth: 49.7%
[8]
  growth: 67.8%
[9]
  growth: 62.5%
[10]
  growth: 47.7%
[11]
  growth: 73.2%
[12]
  growth: 79.9%
[13]
  growth: 102%
[14]
  growth: 79.8%
[15]
  growth: 78.7%
[16]
  growth: 53.8%
[17]
  growth: 61.7%
[18]
  growth: 61.7%
[20]
  growth: 12.2%

## COc1cc(/C(C#N)=C/c2nc3c(N4CCOCC4)nc(Cl)nc3n2C)cc(OC)c1OC
[1]
  growth: 9.95% (active)
[2]
  growth: -9.92% (active)
[3]
  growth: 17.7%
[4]
  growth: 8.74% (active)
[5]
  growth: 10.6%
[6]
  growth: -38.3% (active)
[7]
  growth: 2.78% (active)
[8]
  growth: 8.21% (active)
[9]
  growth: 46%
[10]
  growth: 57.3%
[19]
  growth: 35.2%
[12]
  growth: -1.84% (active)
[13]
  growth: 50.5%
[14]
  growth: 13.7%
[15]
  growth: 6.49% (active)
[16]
  growth: -28.1% (active)
[17]
  growth: 14.4%
[18]
  growth: 9.93% (active)
[20]
  growth: 27.9%
